APE1 inh – qHTS Assay for Inhibitors of the Human Apurinic/apyrimidinic Endonuclease 1 (APE1). AID 2517, 2012. DNA repair nuclease/redox regulator APEX1 (Homo sapiens), P27695. Potency, µM (titrated, usually from 65.8 µM), for inactives: at the top dose activity change, negative = inhibition, most hits filed as inhibitors. recombinant APE1, TAMRA/BHQ-2 abasic DNA cleavage fluorescence. hit rate 0.35% among 350,000;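 note: potency is the fitted concentration of half-maximal effect; plate controls were vehicle for no effect and reference inhibitor for full effect; nearly all actives have a fitted effect of over 55% in size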
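APE1 at 0.75 nM final was preincubated with compound 15 min at room temperature, then 50 nM double-stranded THF abasic-site substrate (5'-TAMRA/3'-BHQ-2) was added. Fluorescence (ex 525/em 598 nm) was read kinetically; third-minus-first read gave activity.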
GCN5L2 inh – qHTS Assay for Inhibitors of GCN5L2; GCN5L2 HAT assay, ThioGlo1 CoA-SH fluorescence; Potency, µM (series often up to 58.9 µM), inactives show top-dose activity change, negative = inhibition, hits mostly inhibitors; hit rate 0.21% among 390,000; note: potency is the fitted concentration of half-maximal effect
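Compounds, pin-transferred from DMSO stocks, meet 20nM GCN5L2 for 15 min before the reaction begins with H3(1-25) peptide (75uM) and acetyl-CoA (70uM). Thiol-reactive ThioGlo1 reports CoA release over 20 min at room temperature.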
FEN1 inhibitor – qHTS Assay for the Inhibitors of Human Flap endonuclease 1 (FEN1). Recombinant FEN1 flap cleavage, fluorescence, 15 min. P39748. hit rate 0.35% among 390,000. Potency, µM (doses to about 114 µM), without a hit: top-dose activity change, negative = inhibition, actives largely listed as inhibitors; note: potency is the fitted concentration of half-maximal effect; nearly all actives have a fitted effect of over 65% in size
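Quantitative HTS format: each compound was titrated, incubated with 10 nM nuclease for 15 min at room temperature, then challenged with flap substrate at 50 nM final. Signal change over 15 min gave concentration–effect curves.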
BLM inh-1 – qHTS Assay for Inhibitors of Bloom's syndrome helicase (BLM). RecQ-like DNA helicase BLM (Homo sapiens), P54132. recombinant BLM DNA unwinding, fluorescence dequenching. Potency, µM (highest dose often 56.1 µM), for the others: at the highest dose activity change, negative = inhibition, usual class: inhibitors. hit rate 0.2% among 350,000. AID 2528, 2010;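 note: potency is the fitted concentration of half-maximal effect; plate controls were vehicle for no effect and no enzyme for full effect; nearly all actives have a fitted effect of over 35% in size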
RECQ1 helicase – qHTS Assay for Inhibitors of RecQ-Like Dna Helicase 1 (RECQ1); ATP-dependent DNA helicase Q1 (Homo sapiens), P46063; RECQ1 DNA unwinding, red fluorescence kinetic read; Potency, µM (titrated, usually from 57.3 µM), for the others: at the highest dose activity, negative = inhibition, actives largely listed as inhibitors; hit rate 0.54% among 240,000; AID 2549, 2010;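 note: potency is the fitted concentration of half-maximal effect; plate controls were vehicle for no effect and no enzyme for full effect; nearly all actives have a fitted effect of over 30% in size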
Target sequence (P46063 whole entry, looked up): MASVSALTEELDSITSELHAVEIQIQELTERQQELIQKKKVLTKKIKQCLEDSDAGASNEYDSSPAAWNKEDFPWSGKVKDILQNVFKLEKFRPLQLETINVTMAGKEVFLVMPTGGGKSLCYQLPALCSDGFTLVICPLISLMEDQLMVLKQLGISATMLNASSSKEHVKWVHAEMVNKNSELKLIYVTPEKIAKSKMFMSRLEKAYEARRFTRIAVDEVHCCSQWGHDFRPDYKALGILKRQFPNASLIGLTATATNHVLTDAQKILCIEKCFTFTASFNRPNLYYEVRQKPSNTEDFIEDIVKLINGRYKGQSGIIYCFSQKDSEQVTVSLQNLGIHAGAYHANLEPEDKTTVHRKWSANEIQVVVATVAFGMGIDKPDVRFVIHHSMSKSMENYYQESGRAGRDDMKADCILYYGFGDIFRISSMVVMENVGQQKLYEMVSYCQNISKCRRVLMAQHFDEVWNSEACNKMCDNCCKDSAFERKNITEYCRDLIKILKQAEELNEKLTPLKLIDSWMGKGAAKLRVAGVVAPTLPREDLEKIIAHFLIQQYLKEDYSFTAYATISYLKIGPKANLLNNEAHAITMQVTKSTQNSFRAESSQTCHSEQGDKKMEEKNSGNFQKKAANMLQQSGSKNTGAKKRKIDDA
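RECQ1T1 50 nM; forked duplex (20 bp + 30-nt ss tails) 200 nM, ATP 2 mM final; pH 8.0, 2 mM MgCl2, 2.5 ug/ml poly(dI-dC); 15 min compound preincubation; discontinuous kinetic read over 2 h at RT.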
PI5P4Ka inh – qHTS for Inhibitors of phosphatidylinositol 5-phosphate 4-kinase (PI5P4K); hit rate 1.2% among 330,000; PI5P4Kalpha enzyme, ADP-Glo luminescence, 60 min; hits give low values; max response, %; Phosphatidylinositol 5-phosphate 4-kinase type-2 alpha (Homo sapiens), P48426; AID 652105, 2013; active = max response of -50% or lower; inconclusive = between -30% and -50%; inactive = -30% or higher; note: value at the top dose of about 77 µM
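ADP-Glo luminescence end-point after a 60 min room-temperature kinase reaction. PI5P4Kalpha and substrate in HEPES pH 7.4 buffer with EGTA, 0.1% CHAPS and 5% DMSO; ATP at 5 microM final.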
BLM inh-2 – qHTS Confirmation Assay for Inhibitors of Bloom's syndrome helicase (BLM); shares compounds with BLM inh-1; BLM DNA unwinding, fluorescence quenching, biochemical; Potency, µM, for inactives: max response, negative = inhibition, usual class: inhibitors; hit rate 40% among 220; AID 2585, 2010;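 note: strand separation dequenches TAMRA so unwinding raises red fluorescence; potency is the fitted concentration of half-maximal effect; series mostly up to about 69 µM; nearly all actives have a fitted effect of over 45% in size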
An asterisk follows results filed as active; i = inactive; ? = inconclusive; nt = no result given; [ ] = another dose, or the depositor's remark. Compounds with a hit are over-represented: about 1.5% of the library has one in this group of screens. Unless noted, calls come from the whole dose curve; as a rule, active = well fitted curve in the direction sought with a large enough effect; inconclusive = small, poorly fitted or top-dose-only effect, or another doubt; inactive = no such curve, though single readings can be large; an effect the other way counts as inactive or inconclusive. Unless noted, % is set by controls: 0 for no effect and ±100 for the full control effect.

SMILES	APE1 inh	GCN5L2 inh	FEN1 inhibitor	BLM inh-1	RECQ1 helicase	PI5P4Ka inh	BLM inh-2
Oc1ccc2ccccc2c1N=Nc1ccccc1F	-3.5%	-6.8%	-29.4%	-2.0%	-20.1%	16.8	nt
O=C(COC(=O)C1CC(=O)N(Cc2ccco2)C1)c1ccc(OC(=O)c2ccco2)cc1 (stereo not drawn)	-0.6%	?	?	15.8µM*	-0.8%	-63.3*	?
CCSc1ccc(-c2ccco2)nn1	-0.1%	-16.7%	2.0%	10µM*	-22.1%	-16.3	?
Cc1ccnc2c(Cl)cccc12	nt	nt	-5.9%	nt	nt	nt	nt
O=C1C=C(NCCN2CCOCC2)C(=O)c2cnccc21	1.4%	-1.8%	nt	25.1µM*	-0.5%	nt	?
COc1ccccc1C(=O)COC(=O)c1cnc(C)cn1	11.9%	-0.6%	0.3%	nt	nt	4.5	nt
O=Cc1ccc(-c2cccc([N+](=O)[O-])c2)o1	19.0%	-8.7%	0.9%	-2.5%	-8.7%	13.5	nt
CC1=NN(c2ccccc2)C(=O)/C1=C/c1c(O)n(-c2ccc(F)c(Cl)c2)[nH]c1=O	-5.0%	?	?	17.8µM*	-5.5%	?	36.3µM*
CCCCc1nc2c(c3c1C[C@H](C)OC3)CN(C(=O)Cc1cccs1)CC2	13.8%[12.4 µM]	nt	nt	4.0%[12.4 µM]	i[11.5 µM]	nt	nt
O=C(CCl)Nc1ccccc1Sc1ccccc1	0.1%	-0.7%	-3.0%	8.91µM*	-0.1%	-1.0	12.9µM*
CSc1nc(N(C)CCO)c2sc3nc(-c4ccco4)c4c(c3c2n1)CCC4	0.3%	?	44.7µM*	20µM*	?	nt	?
O.O.[Mn].[Mn].[Mn].[OH-].[OH-]	1.1%	-8.1%	nt	2.7%	-5.8%	nt	nt
Cc1ccccc1C(=O)N1CCN(c2ccc(NC(=O)c3ccc([N+](=O)[O-])o3)cc2)CC1	65.0%	-2.4%	11.4%	-5.0%	nt	0.2	nt
Cc1nc(-c2ccc(C(=O)Nc3cc(S(N)(=O)=O)ccc3C)cc2)cs1	28.8%	-3.1%	-1.8%	7.08µM*	nt	-9.5	6.46µM*
O=C(CCc1c[nH]c2ccccc12)NC(Cc1c[nH]c2ccccc12)C(=O)O (stereo not drawn)	21.2µM*	-15.0%	15.3%	31.6µM*	nt	3.0	-7.6%
CN(C)c1ccc(-c2nc(NCc3cccnc3)c3ccccc3n2)cc1	-1.6%	-16.7%	nt	15.8µM*	?	nt	22.9µM*
CCOC(=O)C1=C(C)N(CCCCCC(=O)O)C(=O)NC1c1ccc([N+](=O)[O-])cc1 (stereo not drawn)	28.5%	8.0%	14.3%	0.3%	nt	-1.7	nt
CCn1c2ccccc2c2cc(/C=C3\C=Cc4ccccc43)ccc21	nt	nt	-5.4%	nt	nt	nt	nt
O=C(Nc1cccc(-c2nc3cccnc3s2)c1)C1c2ccccc2Oc2ccccc21	?	-7.3%	-13.5%	10µM*	-29.4%	3.1	12.9µM*
CCOc1cccc(CNc2ccc(O)cc2)c1OCc1ccc(Cl)cc1	-11.0%	-12.6%	-23.7%	28.2µM*	-9.4%	-12.8	-11.0%
CC(C)N(C(=O)Nc1ccc2nsnc2c1)C(C)C	3.7%	-19.7%	?	5.62µM*	i	?	?

Screening results from PubChem.
